Screening data (PubChem BioAssay)
HT1080NT lethal – kills 2HG-producing HT-1080-NT fibrosarcoma cells; HT-1080-NT fibrosarcoma viability, CellTiter-Glo ATP luminescence, 48 h; Potency, µM (titrated, usually from 46.1 µM), for inactives: top-dose activity, negative = less viability, hits mostly cytotoxic; 1.6% of 360,000 active;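 also: NT is the 2HG producing partner of a matched IDH1 knockdown line; potency is read from the fitted curve at half-maximal effect; 0% = DMSO-treated cells and -100% = media-only wells without cells; nearly all actives have a fitted effect of over 55% in size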
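Read-out is CellTiter-Glo luminescence after 10 minutes at room temperature, following 48 hours' compound treatment of HT-1080-NT cells (750 cells/well, RPMI, 5% FBS, 37 degrees C).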
HT1080 IDH1KD tx – toxicity to HT-1080 IDH1 knockdown cells (counter line); HT-1080 IDH1 knockdown viability, ATP luminescence, 48 h; Potency, µM (top dose mostly 46.1 µM), without a hit: at the top dose activity, negative = toxicity, usual class: cytotoxic; 2% of 360,000 active;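 also: potency is read from the fitted curve at half-maximal effect; 0% = DMSO wells and -100% = cell-free medium wells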
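In this qHTS, HT-1080 cells depleted of IDH1 are exposed for 48 h at 37 °C to compound titrations. Toxicity is scored from CellTiter-Glo luminescence, with DMSO as full viability and medium alone as none.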
DT40 TDP1 CPT – DT40-hTDP1 cell growth loss with CPT; chicken DT40 Tdp1-/-;hTDP1 cells + 20 nM CPT, ATP luminescence, 48 h; Potency, µM (titrated, usually from 46.2 µM), for inactives: top-dose activity change, negative = growth inhibition, most hits filed as inhibitors; 12% of 420,000 active; AID 686979; also: potency is read from the fitted curve at half-maximal effect; nearly all actives have a fitted effect of over 55% in size
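Cell growth measured by CellTiter-Glo luminescence after a minimum 48 h, 37 C compound exposure with 20 nM CPT in Tdp1-knockout DT40 cells stably expressing hTDP1, seeded 400/well; qHTS titration format.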
ELG1 DNA repair – ELG1-dependent DNA repair inhibition. HEK293T ELG1-luciferase reporter, luminescence, 16 h; DNA damage induced by 5-fluorouridine. 2.3% of 330,000 active. Potency, µM (titrated, usually from 46.1 µM), without a hit: top-dose activity change, negative = inhibition, hits mostly inhibitors. AID 504467; also: potency is read from the fitted curve at half-maximal effect; nearly all actives have a fitted effect of over 55% in size
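In this reporter screen, reduction of luminescence relative to DMSO vehicle indicated activity. Compounds and 5-fluorouridine were added together to 2,000 cells per well, incubated for 16 hr at 37 °C, then developed with ONE-Glo.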
IL-1B inflam inh – blocks inflammasome-driven IL-1 beta release; THP-1 LPS/ATP IL-1B secretion, AlphaLISA, 16 h; hits give low values; activity change, % at 57.5 µM; 4.7% of 360,000 active; AID 743279; in the data active = activity change below about -50%; inconclusive = mostly about -30% to -49%
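THP-1 cells pretreated 1 hr with compounds (up to 57.5 uM final), then stimulated with LPS (250 ng/mL final) plus ATP (1.25 mM final); secreted IL-1B measured by AlphaLISA after 16 hr, decreased signal indicating inhibition.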
DT40 TDP1 no CPT – qHTS for Inhibitors of human tyrosyl-DNA phosphodiesterase 1 (TDP1): qHTS in cells in absence of CPT. DT40 Tdp1-/- hTDP1 cells, no CPT, ATP luminescence, 48 h. Potency, µM (titrated, usually from 46.2 µM), without a hit: top-dose activity change, negative = growth inhibition, actives largely listed as inhibitors. 15% of 420,000 active. AID 686978, 2013; also: potency is read from the fitted curve at half-maximal effect; nearly all actives have a fitted effect of over 55% in size
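DT40 Tdp1-/-;hTDP1 cells, no CPT (DMSO vehicle only), 400 cells/well; compounds pin-transferred; ≥48 hr, 37 °C; CellTiter-Glo 30 min RT dark, luminescence read.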
Starred values were filed as active, the others as inactive; i = inactive; ? = inconclusive; · = no result shown. Compounds with a hit are over-represented: about 19% of the library has one in this group of screens. Unless noted, calls follow the shape of the dose curve; as a rule, active = well fitted curve in the direction sought with a large enough effect; inconclusive = small, poorly fitted or top-dose-only effect, or another doubt; inactive = no such curve, though single readings can be large; an effect the other way counts as inactive or inconclusive. Unless noted, % is scaled to controls: 0 for no effect and ±100 for the full control effect.

SMILES	HT1080NT lethal	HT1080 IDH1KD tx	DT40 TDP1 CPT	ELG1 DNA repair	IL-1B inflam inh	DT40 TDP1 no CPT
Cn1c(=O)c(=O)n(C)c2cc(N3CCCC3)c(NS(=O)(=O)c3ccc(F)cc3)cc21	-2.5%	-9.3%	-6.6%	1.2%	-6.8	11.7%
COC(=O)C1CN(S(=O)(=O)c2cc(OC)ccc2OC)CCS1 (centres undefined)	3.1%	-5.6%	-23.2%	1.6%	-9.6	-5.9%
O=C(COC(=O)CN1C(=O)C2CCCCC2C1=O)Nc1cc(F)ccc1F (centres undefined)	-5.6%	-2.4%	?	4.5%	9.7	-29.7%
Cc1[nH]c(=O)c(C(=O)/C=C/c2ccccc2F)c2c1CCCC2	7.94µM*	7.94µM*	4.61µM*	14.6µM*	-97.2*	3.26µM*
CN(C)c1ccc(-c2ccnc3c2CC(C)(C(=O)NCCC(F)(F)F)O3)cc1 (centres undefined)	-22.9%	-13.4%	7.31µM*	·	-16.6	5.8µM*
Cc1ccsc1/C=C1\SC(N)=NC1=O	8.2%	11.1%	-18.6%	?	-18.7	-2.5%
CCCCNC(=O)c1c(C)oc2ncn(CC(C)C)c(=O)c12	·	·	-25.8%	·	·	?
C=CCN1C(=O)CSC1=Nc1ccc(NC(C)=O)cc1	0.2%	3.0%	9.9%	26.6%	11.0	-5.2%
COc1ccc(-n2nc(C(=O)NCC(=O)NCC3COc4ccccc4O3)c3ccccc3c2=O)cc1 (centres undefined)	-3.0%	-17.2%	?	?	-28.5	?
CCOC(=O)C1(Cc2ccccc2C(F)(F)F)CCN(CC2CC2)CC1	-15.0%	-2.5%	?	7.6%	?	?
CCN(CC)CCn1c(=O)n(-c2ccc(Cl)cc2)c(=O)c2c3c(sc21)CN(C)CC3	-28.7%	-20.9%	29.1µM*	13.2%	-24.5	20.6µM*
CN(C(=O)COC(=O)c1ccccc1SCC(=O)N1CCCC1)C1CCS(=O)(=O)C1 (centres undefined)	3.3%	2.8%	3.0%	19.5%	11.0	0.1%
Cc1cc(C(=O)NCC2COc3ccccc3O2)c2ccccc2n1 (centres undefined)	-0.3%	0.3%	?	-6.1%	-69.8*	?
CCN(CCCNC(=O)c1nn(-c2ccc(OC)c(Cl)c2)c(=O)c2c1c1ccccc1n2C)c1ccccc1	·	·	-7.8%	·	·	-9.4%
Cc1cccc(Nc2nc(N)nc(-c3oc4ccccc4c3C)n2)c1	?	?	?	-3.0%	-74.6*	25.9µM*
COc1ccc(CN(Cc2cc3cc4c(cc3[nH]c2=O)OCO4)C(=O)NC2CCCCC2)cc1	-14.7%	-18.0%	18.4µM*	16.4µM*	-27.2	23.1µM*
CC(C)C(c1nnnn1C1CCCC1)N(C)C1CCCCC1 (centres undefined)	0.2%	-2.3%	?	-0.7%	-9.2	?
CCOc1ccc(S(=O)(=O)N2CCN(c3ccccc3OC)CC2)c2cccnc12	-7.2%	-17.8%	?	-3.4%	1.6	23.1µM*
Cc1cccc(N2CCN(C(=O)C3CCN(S(=O)(=O)c4cccs4)CC3)CC2)c1C	·	·	20.6µM*	·	·	14.6µM*
Cc1ccc(C(=O)C2CCN(C(=S)NCC3CCCO3)CC2)cc1 (centres undefined)	-2.5%	-5.0%	14.6µM*	?	-11.1	10.3µM*
CN(C(=O)c1ccc(NC(=O)Cc2cccc(NC(=O)C3CCCN(C(=O)C4CCCC4)C3)c2)cc1)C1CCCC1 (centres undefined)	0.3%	-1.1%	20.6µM*	0.0%	-3.4	?
CCC(C)(C)NC(=O)COc1ccc(C(=O)c2ccccc2)cc1	0.8%	-5.8%	-6.9%	-21.1%	21.1	-0.5%
CCOC(=O)N1CCc2c(sc3c2c(=O)n(CCc2ccccc2)c(=O)n3Cc2cc(C)ccc2C)C1	·	·	-5.9%	·	·	-7.2%
Cc1ccc(NC(=O)CN(C)S(=O)(=O)c2ccc3c(c2)CCC(=O)N3)c(C)c1	·	·	-21.2%	·	·	-30.0%
O=C(NC1CCN(Cc2ccccc2)CC1)c1ccccc1	12.4%	-1.0%	-3.8%	-0.7%	-2.9	-2.8%
SMILES	HT1080NT lethal	HT1080 IDH1KD tx	DT40 TDP1 CPT	ELG1 DNA repair	IL-1B inflam inh	DT40 TDP1 no CPT
Cc1cc(NCc2ccccc2)nc(N2CCOCC2)n1	-0.9%	1.0%	-12.2%	-9.7%	35.4	-9.2%
Cc1nc2cc(F)ccc2n1C1CCN(C(=O)c2ccc(F)cc2F)CC1	?	-19.2%	?	9.2µM*	-2.6	?
N#Cc1c(NC(=O)CSc2nc(N)cc(=O)[nH]2)sc2c1CCCC2	-10.6%	-21.9%	?	-5.3%	68.7	23.1µM*
OC(COCC1CC=CCC1)Cn1cnc2ccccc21 (centres undefined)	-2.4%	-2.3%	-23.6%	0.8%	7.5	-15.8%
CC1(C)CC(=O)C2=C(C1)Nc1ccccc1NC2c1cc(Cl)ccc1O (centres undefined)	-23.9%	-19.2%	18.4µM*	-22.9%	-17.7	23.1µM*
COc1ccc(C(=O)O)cc1S(=O)(=O)N1CCSCC1	5.6%	8.1%	-0.2%	-2.0%	23.4	17.5%
COc1ccc(CN2CCC2(C)C(=O)Nc2cnc3ccccc3c2)c2ccccc12 (centres undefined)	?	?	?	·	-20.3	?
Cc1ccc(N(C)C(=O)c2sc3nc4n(c(=O)c3c2C)CCCC4)cc1C	·	·	23.1µM*	·	·	18.4µM*
O=[N+]([O-])c1cc([N+](=O)[O-])c(Oc2cc(Cl)ccc2Cl)cc1NC1CCCCCCC1	1.7%	-1.5%	18.4µM*	8.6%	6.5	?
COc1ccc(CN(Cc2nc3ccccc3c(=O)[nH]2)C(=O)C(C)(C)C)cc1	3.8%	12.6%	?	4.3%	-19.4	?
Oc1ccc(Nc2nc(-c3ccccc3F)nc3ccccc23)cc1	-10.2%	-3.0%	-17.3%	-2.9%	0.0	-20.5%
Cc1cccc(OCCSc2nnc(-c3ccoc3C)n2C)c1	5.9%	13.1%	23.1µM*	-19.9%	-0.6	20.6µM*
COc1ccnc(CSC(N)=Nc2ccc(F)cc2)c1	14.2%	10.5%	?	?	-98.5*	?
CCOC(=O)N1CCc2c(sc3c2c(=O)n(Cc2ccccc2)c(=O)n3CC(=O)Nc2ccc(F)cc2)C1	·	·	5.8µM*	·	·	10.3µM*
